From PubChem BioAssay
mHTT CaM bind = mutant huntingtin-calmodulin interaction inhibitors – biochemical, AlphaScreen, primary screen; P42858; 190,000 compounds, 3.6% hits; AlphaScreen His-mHTT/GST-CaM binding, luminescence; AID 1671202, 2021; inhibition, % at 15 µM;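 further: 0% = both proteins with DMSO and 100% = one protein alone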
Target sequence (P42858 whole entry, looked up, stated change not applied): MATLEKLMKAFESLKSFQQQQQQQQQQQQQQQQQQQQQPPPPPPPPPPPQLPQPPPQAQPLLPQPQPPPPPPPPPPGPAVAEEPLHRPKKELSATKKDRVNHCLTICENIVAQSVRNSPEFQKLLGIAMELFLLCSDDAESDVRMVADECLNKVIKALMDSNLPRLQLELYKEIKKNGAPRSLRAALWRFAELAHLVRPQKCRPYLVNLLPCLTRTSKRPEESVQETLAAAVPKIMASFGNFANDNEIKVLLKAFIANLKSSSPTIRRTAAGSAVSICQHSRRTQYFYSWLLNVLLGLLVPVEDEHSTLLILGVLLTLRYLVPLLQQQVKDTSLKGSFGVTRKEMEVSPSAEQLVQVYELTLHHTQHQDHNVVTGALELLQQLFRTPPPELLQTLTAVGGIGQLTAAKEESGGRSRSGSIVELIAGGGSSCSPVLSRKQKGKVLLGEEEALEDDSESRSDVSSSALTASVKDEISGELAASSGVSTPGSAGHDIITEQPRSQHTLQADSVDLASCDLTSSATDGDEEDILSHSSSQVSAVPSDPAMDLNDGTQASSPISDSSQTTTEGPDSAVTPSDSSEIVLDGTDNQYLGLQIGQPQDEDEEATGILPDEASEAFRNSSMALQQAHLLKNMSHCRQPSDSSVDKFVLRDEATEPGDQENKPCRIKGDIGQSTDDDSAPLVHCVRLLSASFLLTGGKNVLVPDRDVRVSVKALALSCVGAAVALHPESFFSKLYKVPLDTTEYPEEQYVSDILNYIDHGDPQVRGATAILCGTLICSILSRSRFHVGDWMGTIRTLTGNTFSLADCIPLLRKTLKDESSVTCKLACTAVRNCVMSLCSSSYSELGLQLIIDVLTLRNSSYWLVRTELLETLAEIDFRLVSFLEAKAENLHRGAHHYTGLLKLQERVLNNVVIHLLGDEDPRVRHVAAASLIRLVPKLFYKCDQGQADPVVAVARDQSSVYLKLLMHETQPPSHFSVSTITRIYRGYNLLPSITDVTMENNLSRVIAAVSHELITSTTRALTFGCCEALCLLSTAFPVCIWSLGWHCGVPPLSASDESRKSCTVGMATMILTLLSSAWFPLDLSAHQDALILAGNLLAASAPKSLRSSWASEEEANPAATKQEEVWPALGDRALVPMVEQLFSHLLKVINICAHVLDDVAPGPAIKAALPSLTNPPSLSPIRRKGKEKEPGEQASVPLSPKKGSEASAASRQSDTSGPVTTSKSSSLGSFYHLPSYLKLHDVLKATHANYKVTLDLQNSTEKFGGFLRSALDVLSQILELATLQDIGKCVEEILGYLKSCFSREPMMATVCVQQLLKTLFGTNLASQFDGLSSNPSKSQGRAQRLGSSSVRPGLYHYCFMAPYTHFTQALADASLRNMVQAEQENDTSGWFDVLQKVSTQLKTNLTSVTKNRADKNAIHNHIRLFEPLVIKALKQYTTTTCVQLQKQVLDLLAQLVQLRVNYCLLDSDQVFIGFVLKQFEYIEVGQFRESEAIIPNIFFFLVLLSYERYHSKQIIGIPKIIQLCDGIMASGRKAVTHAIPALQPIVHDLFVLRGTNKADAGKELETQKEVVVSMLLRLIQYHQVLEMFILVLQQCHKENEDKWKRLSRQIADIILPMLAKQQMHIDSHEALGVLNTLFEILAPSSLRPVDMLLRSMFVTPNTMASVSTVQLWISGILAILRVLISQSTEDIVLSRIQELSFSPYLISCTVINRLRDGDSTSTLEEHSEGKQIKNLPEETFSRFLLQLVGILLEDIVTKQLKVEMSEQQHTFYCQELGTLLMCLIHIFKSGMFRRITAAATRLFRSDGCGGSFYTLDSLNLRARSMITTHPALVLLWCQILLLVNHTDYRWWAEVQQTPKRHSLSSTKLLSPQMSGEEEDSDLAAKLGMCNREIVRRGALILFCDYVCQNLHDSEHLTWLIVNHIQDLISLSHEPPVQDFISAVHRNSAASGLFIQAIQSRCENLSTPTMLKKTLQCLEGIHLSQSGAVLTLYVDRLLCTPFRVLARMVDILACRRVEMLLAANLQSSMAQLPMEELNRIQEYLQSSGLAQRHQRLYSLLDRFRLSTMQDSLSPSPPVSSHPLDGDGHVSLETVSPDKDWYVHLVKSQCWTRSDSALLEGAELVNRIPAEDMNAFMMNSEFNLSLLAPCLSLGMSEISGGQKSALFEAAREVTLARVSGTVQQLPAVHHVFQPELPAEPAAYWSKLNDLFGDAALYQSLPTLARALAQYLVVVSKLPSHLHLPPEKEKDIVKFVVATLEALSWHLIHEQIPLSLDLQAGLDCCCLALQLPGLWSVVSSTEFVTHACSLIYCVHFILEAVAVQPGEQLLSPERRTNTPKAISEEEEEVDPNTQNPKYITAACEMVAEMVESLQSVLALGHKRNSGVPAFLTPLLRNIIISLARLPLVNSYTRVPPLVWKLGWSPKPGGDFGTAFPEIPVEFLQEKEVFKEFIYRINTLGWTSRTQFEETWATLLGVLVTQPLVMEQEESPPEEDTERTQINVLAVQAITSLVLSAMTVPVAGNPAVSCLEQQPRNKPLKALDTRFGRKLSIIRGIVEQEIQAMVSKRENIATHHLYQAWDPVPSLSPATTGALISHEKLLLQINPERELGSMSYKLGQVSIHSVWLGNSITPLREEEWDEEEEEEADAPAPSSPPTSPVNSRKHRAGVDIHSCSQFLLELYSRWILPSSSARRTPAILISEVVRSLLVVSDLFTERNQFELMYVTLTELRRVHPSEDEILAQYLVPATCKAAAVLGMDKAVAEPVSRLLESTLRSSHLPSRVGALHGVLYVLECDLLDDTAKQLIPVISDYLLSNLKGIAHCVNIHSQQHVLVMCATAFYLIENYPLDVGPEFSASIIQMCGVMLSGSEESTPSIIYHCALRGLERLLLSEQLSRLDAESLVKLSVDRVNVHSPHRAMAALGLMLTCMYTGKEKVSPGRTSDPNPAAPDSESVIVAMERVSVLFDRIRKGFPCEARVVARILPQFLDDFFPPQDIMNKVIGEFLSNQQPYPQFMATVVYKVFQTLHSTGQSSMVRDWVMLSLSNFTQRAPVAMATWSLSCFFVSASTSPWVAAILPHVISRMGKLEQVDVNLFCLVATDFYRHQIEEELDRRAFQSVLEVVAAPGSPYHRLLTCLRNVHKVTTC
Pf apPOL block = Pf-apPOL inhibitors, biochemical, fluorescence; Plasmodium falciparum apicoplast DNA polymerase (apPOL); Recombinant Pf-apPOL, molecular beacon fluorescence, 1.5 h; inhibition, % at 10 µM; 210,000 compounds, 0.25% hits; AID 1794808, 2022
Numbers without * were called inactive; · = no result shown. A selection: hits, their analogues and other compounds. The true share with any hit is near 3.6%. No stated cut-off is given here; in the data, active means inhibition above about 50%; inactive means the rest.

SMILES | mHTT CaM bind | Pf apPOL block
CCOc1cc(/C=C2/SC(=Nc3cccc(C(=O)O)c3)NC2=O)ccc1OC | 51* | -4
COc1ccc(N2CC(c3nnc(NC(=O)Cc4ccc(F)cc4)o3)CC2=O)cc1 (configuration not stated) | 73* | -1
O=C(CC1(O)C(=O)N(Cc2ccc(Cl)cc2)c2ccccc21)c1cccnc1 (configuration not stated) | 25 | -2
CC(C)C(=O)Nc1ccc2oc(-c3ccc(N(C)C)cc3)nc2c1 | 0 | -5
Cn1c2c(c(=O)[nH]c1=O)C(c1ccc(OCc3ccccc3)cc1)C1=C(N2)c2ccccc2C1=O (configuration not stated) | 86* | -94
CCc1cc(C2CCCN2Cc2cn[nH]c2-c2cccs2)on1 (configuration not stated) | 18 | -2
O=C1C(c2ccccc2)=C(c2ccccc2)c2ccccc21 | 41 | -1
N#CCC[C@@H]1CC[C@]2(CCCN(C(=O)c3ccccc3)C2)O1 | -12 | -10
Cc1ccnc(N2CCC(C(=O)Nc3ccccc3C)CC2)n1 | -7 | 0
COc1cc(Nc2ccc(C)cc2)c([N+](=O)[O-])nc1[N+](=O)[O-] | 6 | 3
COc1ccc(N2CCN(C(=O)C34CC5(C)CC(C)(CC(C)(C5)C3)C4)CC2)cc1 | 54* | 3
COCC(=O)Nc1ccc2c(c1)CN(Cc1cc(F)cc(F)c1)C(=O)C(C)O2 (configuration not stated) | 3 | -5
CC1OC(Nc2ccc(OC(F)(F)F)cc2)C(O)C(O)C1O (configuration not stated) | 5 | -6
COC(=O)c1ccc(S(=O)(=O)NNC(=O)COc2ccc(OC(F)(F)F)cc2)n1C | · | -2
CC(=O)C(=C(C)O)c1ncc(-c2ccccc2)s1 | 10 | 1
Cc1nc(-c2ccncc2)nc2c1CCC(=O)N2Cc1cccnc1 | -10 | 4
CCOC(=O)c1c(C)oc2ccc(OC(C)=O)cc12 | -14 | -1
COc1ccc(Cc2nnc(NC(=O)Nc3cccs3)o2)cc1 | 54* | -1
NNc1nc(-c2ccccc2)c2cc(Br)ccc2n1 | 76* | -10
Cc1sc2ccn(Cc3ccc(F)cc3)c(=O)c2c1C(=O)N1CCOCC1 | 12 | 1
COCCn1cnc2sc(C(=O)Nc3c(F)cc(F)cc3Br)c(C)c2c1=O | 2 | -1
O=C(Nc1ccc(O)c2c(=O)cc(-c3ccccc3Cl)oc12)c1ccc(Cl)c(Cl)c1 | 7 | 0
COc1ccc(Cl)cc1NCN1C(=O)S/C(=C\c2ccccc2)C1=O | 22 | -7
COc1ccc(C=C2SC(=S)N(CCc3ccc(O)cc3)C2=O)c(OC)c1 | 77* | 2
Cc1ccccc1CSc1nc2c(cnn2-c2ccccc2)c(=O)[nH]1 | -1 | -1
SMILES | mHTT CaM bind | Pf apPOL block
CCN1CCN(CC(=O)N2N=C(c3ccccc3Cl)CC2c2cccn2C)CC1 (configuration not stated) | 82* | -3
CC(C)(C)C(=O)NCC(C)(O)C1CC1 (configuration not stated) | -6 | 0
CCc1cccc2c3c([nH]c12)CCC(NC(=O)C(C)CC)C3 (configuration not stated) | 42 | 26
Cc1ccc2nc(NC(N)=NS(=O)(=O)c3ccc([N+](=O)[O-])cc3)nc(C)c2c1 | 18 | -4
CCn1c(CC2CCN(C(=O)c3ccc(C)c(F)c3)C2)nc2cccnc21 (configuration not stated) | 7 | -5
Cc1ccc(Cl)cc1N1CCN(C(=O)c2noc3c2CCCC3)CC1 | 96* | -3
COc1ccc(C2CC(c3cc(F)ccc3O)=NN2)c(OC)c1 (configuration not stated) | 56* | -10
COc1ccc(N2CC(c3nnc(NC(=O)Cc4cccc(OC)c4)o3)CC2=O)cc1 (configuration not stated) | 53* | -3
COc1ccc(N/C=C(/c2cc(O)ccc2O)[N+](=O)[O-])cc1 | 16 | 1
COc1ccc(NC(=O)c2ccc(N(Cc3ccc(Cl)cc3)S(C)(=O)=O)cc2)cc1OC | 38 | -2
O=C(Nc1cccc(Br)c1)C1CCN(S(=O)(=O)c2ccc(Cl)cc2)CC1 | -5 | -9
CCc1ccc(-n2[nH]c(=O)c(C=c3c(C)c(C#N)c4nc5ccccc5n4c3=O)c2O)cc1 | 57* | 6
COc1cc(CN2CCc3nc(Nc4ccccc4F)ncc3C2)ccc1OC(C)C | 11 | -3
Cc1cc(NC(=O)CSc2nncn2C)no1 | -22 | 3
COc1ccccc1NC(=O)Nc1cccc2cccnc12 | -4 | -4
CCCNC(=O)c1ccc2ncc3c(=O)n(-c4ccc(Cl)cc4)[nH]c3c2c1 | 58* | -2
O=C(CSc1nnc(COc2ccc3c(c2)CCCC3)o1)NCc1ccccc1 | 0 | 95*
CCOc1cccc(CNc2ccc(F)c(Cl)c2)c1O | 63* | 1
CCN1CCc2c(sc(N)c2C#N)C1 | 7 | -22
Cc1cccc(NC(c2ccccc2[N+](=O)[O-])c2ccc3ccc(C)nc3c2O)n1 (configuration not stated) | 75* | -6
Cc1cccc(Nc2nc(-c3cccnc3)cs2)c1 | 8 | -4
CC(C)CCC[C@@H](C)[C@H]1CC[C@H]2[C@@H]3CCC4CC(O)CC[C@]4(C)[C@H]3CC[C@]12C (some centres not stated) | -6 | ·
CC(C)NC(=O)Nc1nc2c(s1)CN(C(=O)c1cccn(C)c1=O)CC2 | -12 | -3
CCN(CC)c1ccc(Nc2nc(-c3ccncc3)cs2)cc1 | 85* | -4
